Some test systems named below: NCI-H23 lung; NCI-H226 lung; NCI-H322M lung; HOP-62 NSCLC; NCI-H460 lung; NCI-H522 lung; A549/ATCC NSCLC; 786-0 renal; COLO 205 colon; DU-145 prostate; K-562 leukemia; MALME-3M melanoma; MDA-MB-231 breast; RXF 393 renal; SF-268 CNS; SF-295 CNS; SF-539 CNS; UACC-257 melanoma; M14 melanoma; HOP-92 NSCLC.
Assay in all cases: NCI-60 one-dose screen, 48 h (100 = growth as untreated, 0 = no growth, -100 = all killed)
Common to all, as to conditions: 10 µM unless noted

Compounds without any hit were thinned out: in the full panel of roughly 83,000, 20% have a hit.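 Single-dose data. Exposure time 48 hours. Values below 10 considered active.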 Unmarked numbers belong to inactive results. Activity calls are given as the source filed them.

For the molecule `COc1cc2c(cc1OCCCN1CCN(CCCOc3cc4c(cc3OC)C(=O)N3CCC[C@H]3C=N4)CC1)C=CC(C)(C)O2`, the growth in the assay with NCI-H23 lung was -58.5% (active); with NCI-H226 lung it was -70.3% (active); with NCI-H322M lung, -80.7% (active); in the assay on HOP-62 NSCLC, -50.9% (active); with NCI-H460 lung it was -94.8% (active); in the assay with NCI-H522 lung, -80.5% (active). Moreover, the growth is -79.2% (active) in the assay with A549/ATCC NSCLC; -97.1% (active) with 786-0 renal; -76.8% (active) with COLO 205 colon; -100% (active) in the assay with DU-145 prostate; -35.8% (active) in the assay on K-562 leukemia; -89.1% (active) in the assay on MALME-3M melanoma. Moreover, the growth in the assay with MDA-MB-231 breast is -81.9% (active); with RXF 393 renal, -92% (active); in the assay with SF-268 CNS it was -91.9% (active); with SF-295 CNS, -59.2% (active); with SF-539 CNS it was -100% (active); in the assay with UACC-257 melanoma, -62.4% (active). Also, the growth in the assay on M14 melanoma was -74.2% (active).
Consider `COc1cc(NS(=O)(=O)c2ccc(-c3cnc(C4CC4)o3)cc2)ccc1F`, for which the growth is 33.6% in the assay with NCI-H23 lung; 36.7% with NCI-H226 lung; 49.5% with NCI-H322M lung; 41.8% with HOP-62 NSCLC; 18.7% in the assay on NCI-H460 lung; 0.251% (active) in the assay with NCI-H522 lung. The growth with 786-0 renal is 31.4%; with COLO 205 colon, 3.71% (active); with DU-145 prostate it was 23%; in the assay on K-562 leukemia, 12.2%; with MALME-3M melanoma, 55.8%; in the assay on MDA-MB-231 breast it was 24.2%. The growth is 12.4% in the assay on RXF 393 renal; 55.7% in the assay with SF-268 CNS; 15.6% in the assay with SF-295 CNS; 1.5% (active) in the assay on SF-539 CNS; 69% with UACC-257 melanoma; 19% with M14 melanoma.
In the case of `O=C1C(Cl)=C(NCCCCCCNC2=C(Cl)C(=O)c3ccccc3C2=O)C(=O)c2ccccc21`, the growth in the assay on NCI-H23 lung is 61.8%; with NCI-H226 lung, 102%; with NCI-H322M lung, 92.2%; in the assay on HOP-62 NSCLC, 112%; in the assay with NCI-H460 lung, 94.8%; in the assay with NCI-H522 lung it was 90.7%. The growth with A549/ATCC NSCLC is 102%; in the assay on 786-0 renal, 114%; in the assay with COLO 205 colon it was 86.2%; in the assay on DU-145 prostate, 104%; with K-562 leukemia, 69.7%; in the assay on MALME-3M melanoma, 88.8%. The growth with MDA-MB-231 breast is 78.2%; in the assay with RXF 393 renal, 123%; in the assay with SF-268 CNS, 98.2%; in the assay with SF-295 CNS, 114%; in the assay on SF-539 CNS, 115%; in the assay with UACC-257 melanoma, 75%. Further, the growth in the assay on M14 melanoma is 87.9%.
`O=C(/C=C/c1cccs1)Nc1ncc(Cc2ccccc2F)s1`: the growth in the assay with NCI-H23 lung is 47.5%; with NCI-H226 lung, 57.8%; in the assay on NCI-H322M lung, 37.9%; in the assay with HOP-62 NSCLC, 22.4%; in the assay on NCI-H460 lung it was 12.9%; in the assay on NCI-H522 lung it was 6.23% (active). Further, the growth in the assay on A549/ATCC NSCLC was 29%; with 786-0 renal, 30.8%; with COLO 205 colon, 4.7% (active); in the assay on DU-145 prostate, 11.4%; in the assay with K-562 leukemia, 24%; in the assay on MALME-3M melanoma, 40.5%. Also, the growth in the assay on MDA-MB-231 breast was 33.8%; in the assay with RXF 393 renal, -32.4% (active); in the assay with SF-268 CNS, 55.9%; with SF-295 CNS, 9.52% (active); in the assay on SF-539 CNS, -4.04% (active); with UACC-257 melanoma, 58.6%. Further, the growth in the assay on M14 melanoma is -3.15% (active).
Turning to `C=CCc1c(O)c(C(=O)/C=C/c2ccccc2)c(OC)c2ccoc12`, the growth in the assay on NCI-H23 lung is 53.4%; in the assay on NCI-H226 lung it was 21.9%; in the assay with NCI-H322M lung, 61.9%; in the assay on HOP-62 NSCLC it was 88%; in the assay on HOP-92 NSCLC, 47.3%; in the assay with NCI-H522 lung it was 37.9%. The growth was 44.7% in the assay with A549/ATCC NSCLC; 71.3% with 786-0 renal; 59.5% with COLO 205 colon; 63.2% in the assay with DU-145 prostate; 46.8% in the assay on K-562 leukemia; 79.4% with MALME-3M melanoma. The growth in the assay with MDA-MB-231 breast was 47.6%; with RXF 393 renal, 7.33% (active); with SF-268 CNS it was 43%; with SF-295 CNS it was 34.5%; with SF-539 CNS, 24.8%; in the assay with UACC-257 melanoma, 40.6%. The growth in the assay on M14 melanoma was 59.3%.
Take `COc1ccccc1N1CCCCC1`: the growth is 102% with NCI-H23 lung; 104% in the assay with NCI-H226 lung; 108% in the assay on NCI-H322M lung; 90.4% with HOP-62 NSCLC; 104% with HOP-92 NSCLC; 93.8% in the assay with NCI-H522 lung. For the same molecule, the growth is 101% in the assay with A549/ATCC NSCLC; 95.8% with 786-0 renal; 113% in the assay on COLO 205 colon; 110% in the assay on DU-145 prostate; 93.5% with K-562 leukemia; 94.6% in the assay on MALME-3M melanoma. Further, the growth was 99.9% in the assay on MDA-MB-231 breast; 133% in the assay on RXF 393 renal; 108% in the assay on SF-268 CNS; 98.9% in the assay with SF-295 CNS; 94.3% in the assay with SF-539 CNS; 108% in the assay with UACC-257 melanoma. For the same molecule, the growth with M14 melanoma is 101%.
Regarding `COc1ccc(C2=Nc3c(N)nc(N)nc3NC(c3cccc(Nc4ccnc5cc(C(F)(F)F)ccc45)c3)C2)cc1` (stereo not given), the growth was 85.8% in the assay on NCI-H23 lung; 97.2% in the assay with NCI-H226 lung; 99.6% with NCI-H322M lung; 67.8% with HOP-62 NSCLC; 57.3% with HOP-92 NSCLC; 44.9% with NCI-H522 lung. Moreover, the growth is 63.1% with A549/ATCC NSCLC; 73% with 786-0 renal; 57.7% in the assay on COLO 205 colon; 75.5% with DU-145 prostate; 13.2% with K-562 leukemia; 78.3% with MALME-3M melanoma. Moreover, the growth is 70.8% in the assay with MDA-MB-231 breast; 54% in the assay with RXF 393 renal; 69.7% with SF-268 CNS; 78.9% in the assay on SF-295 CNS; 87.1% in the assay with SF-539 CNS; 87.8% in the assay with UACC-257 melanoma. Moreover, the growth in the assay with M14 melanoma was 67.2%.
As to `Cc1cc(C)c2c(c1)N(C)c1ncnc(-n3cnc4cc(C)ccc43)c1CC2C` (stereo not given), the growth is 37.9% in the assay on NCI-H23 lung; 49.9% in the assay with NCI-H226 lung; 48.5% in the assay with NCI-H322M lung; 31.8% in the assay with HOP-62 NSCLC; 38.3% in the assay on HOP-92 NSCLC; -0.316% (active) in the assay on NCI-H522 lung. Also, the growth is 22.8% in the assay on 786-0 renal; 0.292% (active) in the assay on COLO 205 colon; 14.2% with DU-145 prostate; 7.57% (active) in the assay on K-562 leukemia; 45.2% in the assay with MALME-3M melanoma; 36.8% in the assay on MDA-MB-231 breast. In addition, the growth was -24.8% (active) in the assay with RXF 393 renal; 40.4% in the assay with SF-268 CNS; 1.91% (active) in the assay with SF-295 CNS; 6.25% (active) in the assay on SF-539 CNS; 45.3% in the assay on UACC-257 melanoma; 5.2% (active) in the assay on M14 melanoma.

(Values after PubChem BioAssay (NCI).)
